In all, about 390,000 compounds went through this assay and about 55 (0.01%) were called active. The call rests on the fitted dose curve; in most records, active means well fitted inhibition curve with a large enough effect; inconclusive means small, poorly fitted or top-dose-only effect; inactive means no such curve, though single readings can be large or run the other way. These entries were drawn from the full list.
The compounds below were run against Thioredoxin reductase 1, cytoplasmic (Rattus norvegicus) (UniProt O89049) (assay: qHTS Assay for Substrates of Mammalian Selenoprotein Thioredoxin Reductase 1 (TrxR1): qHTS). Details: purified TrxR1 substrate turnover, NADPH consumption readout; series mostly up to 114 µM; activity change, negative = substrate turnover: at the top concentration.
Sequence of Thioredoxin reductase 1, cytoplasmic (Rattus norvegicus) (O89049 whole entry, looked up): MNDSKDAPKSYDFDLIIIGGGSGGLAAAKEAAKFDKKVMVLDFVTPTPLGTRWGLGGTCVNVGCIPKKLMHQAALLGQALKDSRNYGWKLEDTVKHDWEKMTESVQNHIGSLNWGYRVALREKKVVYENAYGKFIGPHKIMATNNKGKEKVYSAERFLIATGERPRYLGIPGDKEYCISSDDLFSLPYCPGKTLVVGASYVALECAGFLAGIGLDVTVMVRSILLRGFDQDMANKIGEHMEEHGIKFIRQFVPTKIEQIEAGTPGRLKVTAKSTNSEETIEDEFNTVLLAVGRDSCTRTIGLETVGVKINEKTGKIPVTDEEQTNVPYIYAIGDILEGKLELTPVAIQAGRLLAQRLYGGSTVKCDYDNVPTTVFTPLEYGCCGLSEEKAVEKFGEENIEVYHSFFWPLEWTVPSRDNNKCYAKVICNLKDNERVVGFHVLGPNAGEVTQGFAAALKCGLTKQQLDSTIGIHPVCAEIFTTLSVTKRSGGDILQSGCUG
Source text: The selenoprotein thioredoxin reductase (TrxR; EC 1.8.1.9) is a FAD containing homodimeric pyridine nucleotide-disulfide oxidoreductase with many cellular roles. Together with NADPH and its prime substrate thioredoxin (Trx), the enzyme forms the core of the Trx system. The mammalian Trx system exerts a wide spectrum of functions including redox regulation, antioxidant defense, regulation of transcription factors as well as support of cell growth and replication. Many of these functions involve the reduction of Trx, which may subsequently reduce a number of different substrates including ribonucleotide reductase, peroxiredoxins or NFkB. Mammalian TrxR itself also has a broad substrate specificity, reducing both protein and non-protein substrates, including low molecular weight compounds such as dehydroascorbate, lipoic acid, ubiquinone, and juglone. In addition, several drugs in clinical use for anticancer treatment are indeed known to target TrxR1.
This BioAssay is a validation of an NADPH fluorescence-based, dual-purpose qHTS rTrxR1 assay designed to find potential inhibitors and substrates of rTrxR1. For this particular BioAssay, actives are potential substrate. See related BioAssay for inhibition data deposition.
NIH Molecular Libraries Probe Production Network [MLPCN]
NIH Chemical Genomics Center [NCGC]
Assay Provider: Elias Arner, Karolinska Institute
Assay protocol: 2 uL of reagents (buffer in column 4 as negative control and 90 nM rTrxR1 in columns 1-3 and 5-48) were dispensed into Greiner black solid-bottom 1,536-well assay plates, followed by 1 uL of NADPH (400 uM final concentration) to each well. The plates were centrifuged at 1000 rpm for 15 seconds and subsequently incubated for 5 min at room temperature (~22 deg C) to allow for rTrxR1 reduction. Compounds (23 nL) were then transferred via Kalypsys pin tool equipped with 1536-pin array (10 nL slotted pins, V&P Scientific, San Diego, CA). In addition, a duplicate 2-fold serial dilution of the control compounds auranofin, a known gold-based TrxR1 inhibitor, and juglone (5-hydroxy-1,4-naphthoquinone), a natural TrxR1 substrate, were pin-transferred to columns 2 and 3, respectively. After incubation for 15 min at room temperature (~22 deg C), 1 uL of selenite (400 uM final concentration) were dispensed to each well. The plate was immediately transferred to a ViewLux high-throughput CCD imager (PerkinElmer), wherein kinetic measurements of NADPH fluorescence (Ex 340 nm, Em 450 nm) were acquired (8 minute kinetic read, see Table 1). Read 1 was utilized to assess the capacity of a compound to serve as an rTrxR1 substrate, i.e. a decrease in NADPH fluorescence compared to the no-compound background is an indication of a substrate behavior for that particular compound. For inhibitory activity of a compound, delta values, computed as the difference in fluorescence intensity between the first and last reads of an 8-minute time kinetic window, were used. All reagents were diluted in an assay buffer consisting of 50 mM Tris-HCl, pH 7.5, 2 mM EDTA, and 0.01% Tween-20.
Throughout the screen, reagent bottle and all liquid lines were made light-tight to minimize reagent degradation. All screening operations were performed on a fully integrated robotic system (Kalypsys, San Diego, CA) containing one RX-130 and two RX-90 anthropomorphic robotic arms (Staubli, Duncan, SC). Library plates were screened starting from the lowest and proceeding to the highest concentration, and a 'double-pinning' step of the highest concentration was required to access higher concentrations of compounds. Vehicle-only plates, with DMSO being pin-transferred to the columns 5-48, were inserted uniformly at the beginning and the end of each library in order to monitor and record any shifts in the background, which can be affected by reagent dispensers or loss in enzyme activity over time. […]
Further: nearly all actives have a fitted effect of over 50% in size.
On the % scale 0 is the no-effect control and ±100 the full control effect.

Activity change, negative = substrate turnover, inactive:
Nc1ccc(/C=C/c2ccnc3ccccc23)c([N+](=O)[O-])c1 7.22% [at 0.0914 µM], O=C(CCCn1c(=O)c2cccn2c2cccnc21)NCc1ccc(F)cc1 11.5%, Cc1ccc(S(=O)(=O)N2CCN(c3nc(-n4cnc5ccccc54)nc4ccccc34)CC2)cc1 21.2%, CSc1n[nH]c(-c2ccco2)n1 -1.88%, CN(C)c1ccc(/C=C2\C=Cc3ccccc32)cc1Br -5.98%, O=C(Nc1ccc2nc(SCCOc3ccccc3)sc2c1)c1ccco1 1.62%, Cn1nnnc1SCCCNCc1cccc(OCc2ccc(Cl)cc2)c1 1.64%, COc1ccc(/C=C/c2ccccn2)cc1OC 10.2%, Cc1csc(NCC(=O)c2c[nH]c3ccccc23)n1 2.82%, Nc1nc(N)c(N=O)c(N)n1 -7.44%, OC(CBr)C[n+]1cccc2cc(Br)ccc21 (stereo unspecified) -10.1%, O=C(c1cnn2c1NC(=C1CC1)C=C2C(F)F)N1CCc2ccccc2C1 -0.0564%, Cc1cccc(CN2Cc3cccc4c3[C@H](C=CC4)CC2=S)c1 0.496%, Cc1cc[n+](C2CCCCC2)cc1 7.57%, COc1cccc(Nc2nc3ccccc3c3nncn23)c1 4.82%, CC(NC(=O)c1cc(Sc2ccc(F)cc2F)nc2ccccc12)c1ccccc1 (stereo unspecified) -8.64% [at 57.1 µM], Cc1ccc2cccc(NC(=O)c3ccc(OC(C)C)cc3)c2n1 -3.98%, CCc1ccc(Sc2cc(C(=O)NCCCOC(C)C)c3ccccc3n2)cc1 -2.53% [at 57.1 µM], Nc1ncnc2c1c(I)cn2[C@@H]1C[C@H](N)[C@@H](O)[C@H]1O 9.12% [at 57.1 µM], Cc1ccc(NC(=O)c2cc3cc(C)ccc3n2C)cc1 39.4%, O=C1COc2ccc(-c3csc(-c4ccc(Cl)cc4)n3)cc2N1 2.22%, CC(C)(C)c1ccc(C(=O)C[n+]2cccc3cc(Cl)ccc32)cc1 -5.71%, OC(Cc1ccc2ccccc2n1)c1ccc(Cl)c(Cl)c1 (stereo unspecified) 8.06%, CO[C@H]1O[C@@H]2O[C@@]3(C)CC[C@@H]4[C@@H](C)CC[C@@H]([C@H]1C)[C@@]24OO3 0.883%, CCOC(=O)c1cc(-c2ccccc2)n(-c2cccc(C(=O)Nc3cc(OC)cc(OC)c3)c2)c1C 3.42% [at 57.1 µM], CCOC(=O)c1c(C)[nH]c(CCC(=O)Nc2ccc(OC)c(OC)c2)c1C -1.04% [at 57.1 µM], CCc1ccccc1NC(=O)Cn1c(=O)n(-c2cccc(C)c2)c(=O)c2c1c1cc(OC)ccc1n2C 9.12%, CN(CCC#N)c1ccc(C=O)cc1 -11.2%, COc1ccccc1N1CCN(C2C(=O)c3ccccc3N2C(C)=O)CC1 (stereo unspecified) 1.92% [at 57.1 µM], CCOc1ccc(NC(=O)C(CC(C)C)N2Cc3ccccc3C2=O)cc1 (stereo unspecified) -4.22%, CN(C)CCCn1c(-c2ccc(Cl)cc2)csc1=Nc1ccccc1 -1.54% [at 57.1 µM], CC1(C)CCc2cc(S(=O)(=O)N3CCN(c4nc(-c5cccs5)nc5ccccc45)CC3)ccc2O1 2.89%, C=C1C=C(C)n2ncc(C(=O)Nc3ccccc3O)c2N1 1.54%, COC(=O)C1=C(C(=O)OC)[C@@H]2N(Cc3ccccc3)c3ccccc3[C@@]23C[C@@H](C(=O)OC)N(S(=O)(=O)c2ccc(C(F)(F)F)cc2)C3=N1 -10.9%, CCOc1ccc(N2CC(C)Cn3c2nc2c3c(=O)n(Cc3c(F)cccc3Cl)c(=O)n2C)cc1 (stereo unspecified) -1.89%, C=C1C=C(C(F)F)n2ncc(C(=O)NCCc3ccccc3OC)c2N1 -2.11%, Cc1ccc(NC(=O)C(Cc2ccccc2)NS(=O)(=O)c2ccc3c(c2)oc(=O)n3C)cc1C (stereo unspecified) -0.578%, CCOc1ccc(Nc2ncnc3scc(-c4ccc(OC)cc4)c23)cc1 3.1% [at 57.1 µM], COc1cccc(CNCCSc2nnnn2C)c1OCc1ccccc1Cl 8.42% [at 11.4 µM], Cc1ccc(Cn2cnc3c(cnn3C(C)(C)C)c2=O)c(F)c1 1.87%, COc1cc(C(=O)Nc2ccc(OCc3cc(=O)n4ccc(C)cc4n3)cc2)cc(OC)c1OC 8.56% [at 57.1 µM], CC1CCCN(c2nc3c(S(=O)(=O)c4ccc(C(C)C)cc4)nnn3c3ccsc23)C1 (stereo unspecified) 29.8%, Cc1[nH]c2ccccc2c1C(=O)C(=O)N(C)c1ccccc1 1.64%, CN(CC(=O)Nc1ccccc1F)S(=O)(=O)c1ccc2c(c1)c(=O)n(C)c(=O)n2C 7.12%, COc1ccccc1CNC(=O)C(=O)NCC(c1ccco1)S(=O)(=O)c1ccc(F)cc1 (stereo unspecified) -4.27% [at 57.1 µM], CCOc1ccccc1CNC(=O)C1CCCN(S(=O)(=O)c2ccc3c(ccn3C)c2)C1 (stereo unspecified) 6.22% [at 57.1 µM], CN(Cc1ccccc1)c1ccc(/C=C/c2ccnc3ccccc23)cc1 -8.75%, Oc1ccccc1-c1nc(/C=C/c2ccc(F)cc2)no1 6.31%, CC(C)Cn1c(-c2ccc(S(=O)(=O)N3CCOCC3)cc2)csc1=Nc1cc(Cl)ccc1Cl 3.11%, COc1cc(OC)c(OC)cc1/C=C1\C=Cc2ccccc21 6.44% [at 0.0914 µM], Cc1cccc(C(=O)N2CCc3cc(CNC(=O)Cc4ccc(F)cc4)ccc32)c1 -5.32% [at 57.1 µM], Cc1nnc(SCC(=O)NCc2ccccc2Cl)c2nn(-c3ccccc3)c(C)c12 -2.94%, Brc1cccc[n+]1Cc1cccc(C[n+]2ccccc2Br)c1 -9.86%, COc1cc2[nH]c(=O)n(Cc3ccc(C(=O)NCc4ccc(C)cc4)cc3)c(=O)c2cc1OC 3.98% [at 2.29 µM], CN(C)c1ccc(/C=N\Nc2ccc([N+](=O)[O-])cc2[N+](=O)[O-])cc1Cl -5.6%, COc1cc2nc(Cl)nc(NC3CC3)c2cc1OC -7.58%, Cc1nnc(C)n1-c1ccc(C(=O)Nc2cccc(Br)c2)cc1 0.591% [at 57.1 µM], Cc1ccc(C=O)cc1Cl 7.59%, Cc1ccc(-c2nnc3ccc(SCC(N)=O)nn23)cc1 11.6%, CN(C)c1ccc(C=Nc2ccc(/C=C/c3ccnc4ccccc34)cc2)cc1 -26.7%, Cc1nnc(NCc2ccccc2)c2c1nnn2Cc1ccc(F)cc1 -11.2%, CN(C)c1ccc(/C=C/c2sc3ccccc3[n+]2CCCCBr)cc1 -1.1%, CC(C)(C(=O)NO)c1ccccc1 7.41%, O=C1O/C(=C\c2ccc(O)cc2)C(O)=C1c1ccc(O)cc1 -5.92%, NC1CCN(O)C1=O (stereo unspecified) 6.14% [at 57.1 µM], C=COC(=O)N1CCN(/[N+]([O-])=N/Oc2ccc([N+](=O)[O-])cc2[N+](=O)[O-])CC1 10.5% [at 0.457 µM]
